This note sets out measurements from PubChem BioAssay (NCI).

This is part of a sample that, as a whole, favours compounds with a hit. Of some 83,000 tested, about 20% had one in any assay.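 Testing used 96-well plates and a 48-hour single-concentration exposure. Example: -40 means 40% of the starting cells died.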 Unmarked numbers belong to inactive results. The source made the active and inactive calls. The calls were made as follows: active = growth percent below 10; inactive = the rest.

Test in all cases: NCI-60 one-dose screen, 48 h (100 = growth as untreated, 0 = no growth, -100 = all killed)
Details in all cases: 10 µM

The subject of assay [1] is HCT-15 colon.
Assay [2] has as its system HT29 colon.
The subject of assay [3] is SNB-75 CNS.
Assay [4] has as its system SNB-19 CNS.
Assay [5] deals with U251 CNS.
Assay [6] concerns PC-3 prostate.
The subject of assay [7] is SK-MEL-5 melanoma.
Assay [8] concerns UACC-62 melanoma.
Assay [9] relates to LOX IMVI melanoma.
The subject of assay [10] is SK-MEL-2 melanoma.
For assay [11], the system named is EKVX NSCLC.
For assay [12], the system named is SN12C renal.
In assay [13] the test system is TK-10 renal.
In assay [14] the test system is ACHN renal.
In assay [15] the test system is CAKI-1 renal.
For assay [16], the system named is A498 renal.
For assay [17], the system named is CCRF-CEM leukemia.
The test system of assay [18] is MOLT-4 leukemia.
Assay [19] concerns UO-31 renal.
The subject of assay [20] is SK-MEL-28 melanoma.

Consider `Cc1cccc2cc(-c3cc(-c4ccccc4)nc(=O)[nH]3)c(Cl)nc12`, for which the growth was 64.1% in [1]; 107% in [2]; 89.1% in assay [3]; 68% in assay [4]; 62.6% in [5]; 77.6% in [6]. For the same compound, the growth in assay [7] was 96.3%; in assay [8], 80.1%; in assay [9] it was 54.1%; in assay [10], 102%; in [11], 84.6%; in [12] it was 84%. The growth in [13] was 110%; in [14] it was 91.8%; in [15], 87.2%; in assay [16], 94.5%; in assay [17], 8.46% (active); in assay [18] it was 61.3%.

On to `COC(=O)C[C@](O)(CCCC(C)(C)O)C(=O)O[C@H]1C(OC)=C[C@@]23CCC(=O)N2CCc2cc4c(cc2[C@@H]13)OCO4`, for which the growth in assay [1] is 97.8%; in [2], 93.6%; in assay [3], 94.6%; in assay [4], 84.4%; in assay [5], 114%; in assay [6], 89.5%. Besides, the growth is 98.3% in assay [7]; 89.5% in assay [8]; 78% in assay [9]; 110% in [10]; 103% in [11]; 115% in assay [12]. The growth in assay [19] was 65%; in [13], 101%; in assay [14], 101%; in assay [15], 94.3%; in assay [16] it was 76.6%; in assay [17], 101%. The growth in assay [18] is 73.4%.

With `COc1cc2oc(-c3cccc(C(=O)Nc4ccc(Cl)cc4)c3)cc(=O)c2c(OCCNC(=O)CNC(=O)OC(C)(C)C)c1OC`, the growth in assay [1] was 40.9%; in [2], 63.2%; in assay [3], 74.9%; in assay [4], 78.9%; in [5] it was 74.8%; in assay [6], 57.2%. The growth in [7] is 31.2%; in assay [8] it was 81%; in assay [20] it was 69.4%; in assay [10], 78.4%; in assay [11], 64.7%; in [12] it was 53.5%. In addition, the growth was 49.7% in assay [19]; 83.9% in assay [13]; 61.3% in assay [14]; 34.2% in assay [15]; 118% in [16]; 49.4% in assay [17]. For the same compound, the growth in assay [18] was 41.1%.

With `Cc1ccc(/C(N)=N/c2sc(-c3ccccc3)nc2-c2ccccc2)cc1`, the growth in [1] is 46.1%; in assay [2], 50.6%; in [3], 82.4%; in assay [4] it was 97.3%; in assay [5], 75.1%; in assay [6] it was 90.6%. For the same compound, the growth in assay [7] is 89.2%; in assay [8], 74.6%; in assay [20] it was 81.5%; in assay [10] it was 90.7%; in assay [11], 74.2%; in assay [12], 77.8%. The growth in assay [19] was 69.9%; in assay [14], 76.3%; in [15], 59.8%; in assay [16] it was 91.1%; in [17] it was 26.7%.

With `CC(=O)Nc1ccc(-n2cnc3cc(-c4ccc(NS(C)(=O)=O)cc4)ccc32)cc1`, the growth in [1] is 32.4%; in assay [2] it was 34.2%; in [3] it was 35.6%; in assay [4], 61.1%; in [5], 59.8%; in assay [6], 62.8%. The growth was 69.5% in assay [7]; 54.7% in assay [8]; 85.3% in assay [20]; 73.2% in assay [10]; 61% in assay [11]; 46.3% in assay [12]. For the same compound, the growth is 32.1% in assay [19]; 83.7% in [13]; 52.3% in [14]; 86.5% in assay [16]; 36.1% in assay [17]; 24.5% in assay [18].

On to `COc1cc(/C=C/C(=O)c2cc(OC)c(OC)c(OC)c2)ccc1Oc1nc(Nc2ccc(F)cc2)nc(N(C)C)n1`, for which the growth in assay [1] was -40.3% (active); in assay [2] it was -50.9% (active); in assay [3], -64.8% (active); in assay [4], -46.7% (active); in assay [5] it was -72.9% (active); in assay [6], -20% (active). For the same compound, the growth in assay [7] is -76.2% (active); in assay [8], -80.7% (active); in [20] it was -72.1% (active); in assay [10], -49.4% (active); in [11], 20.6%; in [12], -89.3% (active). In addition, the growth in assay [19] is -100% (active); in [13], 28.6%; in assay [14], -82.3% (active); in assay [15], 11.5%; in [16] it was -1.01% (active); in [17], 3.77% (active). Further, in assay [18], the growth was 4.87% (active).

With `COc1ccc(/C=C/C(=O)c2ccc(S(=O)(=O)NCCNc3nc(Nc4ccc(F)cc4)nc(N(C)C)n3)cc2)cc1`, the growth in assay [1] is 1.91% (active); in assay [2], -46.4% (active); in [3], 52.6%; in [4], 36.1%; in [5], 20.8%; in assay [6] it was 15.7%. The growth in assay [7] was 21.2%; in [8], 29.6%; in assay [9], -55.4% (active); in assay [10], 74.7%; in [11], 34.1%; in [12], 14.5%. Besides, the growth is 14% in assay [19]; 70.3% in assay [13]; 16.2% in [14]; 27.4% in [15]; 47.9% in [16]; 16% in [17]. In addition, the growth in [18] was 9.26% (active).

For the compound `Nc1nc2c(F)c(F)c(F)c(F)c2s1`, the growth is 102% in assay [1]; 104% in [2]; 83.1% in [3]; 99.8% in [4]; 96.5% in assay [5]; 104% in assay [6]. Also, the growth in [7] is 95.7%; in assay [8], 96.6%; in assay [20], 109%; in assay [10], 106%; in [11], 46.1%; in [12], 113%. The growth in assay [19] is 91%; in [13], 101%; in assay [14] it was 114%; in assay [15], 85.7%; in assay [16], 114%; in [17] it was 106%. Besides, in [18], the growth was 105%.
